We go through seven compounds from PubChem BioAssay (NCI).

Several values for one entry are separate records, joined by “and”; a condition that tells them apart may be missing. Equal values may be shown once. The panel holds about 83,000 compounds, 20% with a hit somewhere; the sample as a whole holds those more often.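 Results are percent growth after 48 hours of single-concentration exposure. 100 means growth as in untreated cells, lower positive values show inhibition; negative values down to -100 show cell death.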 Activity calls are given as the source filed them. Rule for the calls: active = growth percent below 10; inactive = the rest.

Some test systems named below: HCT-15 colon; HT29 colon; SNB-75 CNS; SNB-19 CNS; U251 CNS; PC-3 prostate; SK-MEL-5 melanoma; UACC-62 melanoma; LOX IMVI melanoma; SK-MEL-28 melanoma; SK-MEL-2 melanoma; EKVX NSCLC; SN12C renal; UO-31 renal; TK-10 renal; ACHN renal; CAKI-1 renal; A498 renal; CCRF-CEM leukemia; MOLT-4 leukemia.
Common to all, as to assay: NCI-60 one-dose screen, 48 h (100 = growth as untreated, 0 = no growth, -100 = all killed)
What all share (details): 10 µM unless noted

Regarding `C/C=C(\C)C(=O)N[C@H]1CC[C@]2(C)C3CC[C@@]4(C)C(CC[C@@H]4C(C)N(C)C)C3CCC2[C@H]1OC(C)=O` (stereo not given in full), the growth in the test with HCT-15 colon was -78.4% (active); in the test with HT29 colon it was -68.4% (active); with SNB-75 CNS, -50% (active); with SNB-19 CNS, -58.7% (active); in the test with U251 CNS, -66.1% (active); in the test on PC-3 prostate it was 0.354% (active). Besides, the growth in the test on SK-MEL-5 melanoma is -100% (active); in the test on UACC-62 melanoma, -51.7% (active); in the test on LOX IMVI melanoma it was -78.8% (active); in the test with SK-MEL-28 melanoma, -97.5% (active); in the test with SK-MEL-2 melanoma it was -32.7% (active); in the test with EKVX NSCLC, -11.3% (active). For the same compound, the growth is -3.57% (active) in the test on SN12C renal; -4.52% (active) with UO-31 renal; -48.3% (active) with TK-10 renal; -65.1% (active) in the test on ACHN renal; -43.3% (active) in the test with CAKI-1 renal; -32.9% (active) in the test on A498 renal. The growth in the test on CCRF-CEM leukemia was 1.62% (active); with MOLT-4 leukemia it was 11.2% (inactive).
With `O=S(=O)(Nc1ccc(F)cc1)c1ccc(-c2cnc(C3CC3)o2)cc1`, the growth in the test on HCT-15 colon was 19.9% (inactive); with HT29 colon, 7.98% (active); in the test with SNB-75 CNS it was 0.813% (active); in the test with SNB-19 CNS, 29.7% (inactive); in the test with U251 CNS it was 21% (inactive); in the test on PC-3 prostate it was 31.2% (inactive). Besides, the growth with SK-MEL-5 melanoma was 25.5% (inactive); in the test with UACC-62 melanoma it was 27.5% (inactive); with LOX IMVI melanoma it was 51.5% (inactive); with SK-MEL-28 melanoma, 56.2% (inactive); in the test on SK-MEL-2 melanoma, 12.8% (inactive); in the test on EKVX NSCLC, 44.4% (inactive). Besides, the growth in the test on SN12C renal was 35.5% (inactive); in the test on UO-31 renal, 36.3% (inactive); in the test on TK-10 renal, 32.4% (inactive); with ACHN renal, 32% (inactive); in the test on CAKI-1 renal, 36.3% (inactive); with A498 renal, 14.1% (inactive). For the same compound, the growth in the test on CCRF-CEM leukemia was 10.5% (inactive); with MOLT-4 leukemia it was 12.7% (inactive).
`COc1ccc(N2CCN(S(=O)(=O)c3oc(-c4ccccc4)nc3C#N)CC2)cc1`: the growth in the test with HCT-15 colon was 9.51% (active); in the test with HT29 colon it was 50.6% (inactive); in the test with SNB-75 CNS, 93.4% (inactive); in the test with SNB-19 CNS, 92.2% (inactive); in the test on U251 CNS it was 88.2% (inactive); in the test on PC-3 prostate, 92% (inactive). The growth in the test on SK-MEL-5 melanoma is 81.2% (inactive); in the test with UACC-62 melanoma, 85.5% (inactive); in the test on LOX IMVI melanoma it was 4.64% (active); in the test with SK-MEL-28 melanoma, 98.6% (inactive); in the test on SK-MEL-2 melanoma, 72.4% (inactive); in the test with EKVX NSCLC it was 118% (inactive). The growth in the test on SN12C renal was 68.9% (inactive); with UO-31 renal it was 85.9% (inactive); in the test on TK-10 renal it was 71.6% (inactive); with ACHN renal, 79.2% (inactive); in the test with CAKI-1 renal, 107% (inactive); in the test with A498 renal it was 128% (inactive). Besides, the growth with CCRF-CEM leukemia is 4.32% (active); in the test on MOLT-4 leukemia, 3.95% (active).
In the case of `CC/C=C\C/C=C\C[C@H](O)C/C=C1/C(=O)C=C[C@@H]1C/C=C\CCCC(=O)OC`, the growth in the test on HCT-15 colon was -25.8% (active); in the test on HT29 colon, -25.4% (active); in the test on SNB-75 CNS, 53.3% (inactive); in the test with SNB-19 CNS, 20.2% (inactive); in the test with U251 CNS, -73.3% (active); in the test with PC-3 prostate it was -36.6% (active). The growth in the test with SK-MEL-5 melanoma was -94.9% (active); with UACC-62 melanoma it was -56% (active); with LOX IMVI melanoma, -80.5% (active); with SK-MEL-28 melanoma, -38% (active); with SK-MEL-2 melanoma it was -16.9% (active); with EKVX NSCLC, 24.8% (inactive). The growth in the test on SN12C renal is -29.2% (active); with UO-31 renal, -83.3% (active); with TK-10 renal, 5.09% (active); in the test with ACHN renal it was -75.9% (active); with CAKI-1 renal it was -1.75% (active); in the test with A498 renal, 21.9% (inactive). In addition, the results for the growth with CCRF-CEM leukemia and in the test on MOLT-4 leukemia were -11.7% (active) and -10.5% (active), respectively.
For the compound `COc1ccc(-c2cc(-c3cccnc3)nc3sc4c(Cl)nnnc4c23)cc1OC`, the growth is 69.9% (inactive) in the test with HCT-15 colon; 87.9% (inactive) in the test on HT29 colon; 81.5% (inactive) with SNB-75 CNS; 95.6% (inactive) in the test on SNB-19 CNS; 92.1% (inactive) in the test on U251 CNS; 81.1% (inactive) in the test on PC-3 prostate. Further, the growth was 84.4% (inactive) in the test on SK-MEL-5 melanoma; 81% (inactive) with UACC-62 melanoma; 36.4% (inactive) in the test with LOX IMVI melanoma; 112% (inactive) in the test with SK-MEL-28 melanoma; 98.3% (inactive) in the test with SK-MEL-2 melanoma; 111% (inactive) in the test on EKVX NSCLC. Further, the growth in the test on SN12C renal was 92.9% (inactive); with UO-31 renal it was 76.3% (inactive); with TK-10 renal, 129% (inactive); in the test on ACHN renal it was 87.4% (inactive); in the test with CAKI-1 renal, 101% (inactive); with A498 renal, 88.1% (inactive). In addition, the values for the growth with CCRF-CEM leukemia and in the test on MOLT-4 leukemia were 33.6% (inactive) and 49.1% (inactive), respectively.
Turning to `NS(=O)(=O)OCC1OC(n2cnc3cncnc32)C(O)C1O` (stereo not given), the growth in the test with HCT-15 colon was 22% [0.1 µM] (inactive) and 8.65% [0.1 µM] (active); with HT29 colon, 13.7% [0.1 µM] (inactive) and 14.3% [0.1 µM] (inactive); in the test with SNB-75 CNS, 32.3% [0.1 µM] (inactive) and 40.4% [0.1 µM] (inactive); in the test on SNB-19 CNS it was -4.22% [0.1 µM] (active) and 0.183% [0.1 µM] (active); with U251 CNS, -11.8% [0.1 µM] (active); in the test with PC-3 prostate it was 21% [0.1 µM] (inactive) and 17.8% [0.1 µM] (inactive). The growth is 49.4% [0.1 µM] (inactive) in the test with SK-MEL-5 melanoma; 44.2% [0.1 µM] (inactive) and 42.4% [0.1 µM] (inactive) in the test with UACC-62 melanoma; 5.02% [0.1 µM] (active) and 5.99% [0.1 µM] (active) in the test on LOX IMVI melanoma; 38.5% [0.1 µM] (inactive) and 37.4% [0.1 µM] (inactive) in the test on SK-MEL-28 melanoma; 30.5% [0.1 µM] (inactive) and 21.3% [0.1 µM] (inactive) with SK-MEL-2 melanoma; 69.5% [0.1 µM] (inactive) in the test on EKVX NSCLC. Further, the growth in the test with SN12C renal was -10.2% [0.1 µM] (active) and -29.3% [0.1 µM] (active); in the test with UO-31 renal it was -2.13% [0.1 µM] (active) and 19.4% [0.1 µM] (inactive); in the test with TK-10 renal, 18.5% [0.1 µM] (inactive) and 13% [0.1 µM] (inactive); in the test on ACHN renal, 13.3% [0.1 µM] (inactive) and 14.6% [0.1 µM] (inactive); in the test on CAKI-1 renal it was -34.9% [0.1 µM] (active) and 8.16% [0.1 µM] (active); in the test with A498 renal, -5.51% [0.1 µM] (active) and -5.14% [0.1 µM] (active). Besides, the growth with CCRF-CEM leukemia was 11.4% [0.1 µM] (inactive) and -1.11% [0.1 µM] (active); in the test with MOLT-4 leukemia, 0.572% [0.1 µM] (active) and -5.43% [0.1 µM] (active).
On to `COc1ccc(C/C(C)=C(\c2ccc(O)cc2)c2ccc(OCCCN(C)C)cc2)cc1`, for which the growth in the test on HCT-15 colon is 89.7% (inactive); in the test on HT29 colon, 77.6% (inactive); with SNB-75 CNS it was 84.1% (inactive); in the test on SNB-19 CNS it was 100% (inactive); in the test on U251 CNS it was 80.5% (inactive); in the test on PC-3 prostate it was 83.4% (inactive). Besides, the growth in the test with SK-MEL-5 melanoma was 98.4% (inactive); in the test with UACC-62 melanoma it was 108% (inactive); in the test on LOX IMVI melanoma, 88.9% (inactive); in the test on SK-MEL-28 melanoma it was 112% (inactive); with SK-MEL-2 melanoma, 88.4% (inactive); with EKVX NSCLC, 98.2% (inactive). Besides, the growth with SN12C renal is 93.3% (inactive); in the test on UO-31 renal it was 77.7% (inactive); in the test with TK-10 renal it was 86.9% (inactive); in the test on ACHN renal it was 109% (inactive); in the test on CAKI-1 renal it was 107% (inactive); in the test with A498 renal, 101% (inactive). Also, the growth is 73.9% (inactive) with CCRF-CEM leukemia and 68.8% (inactive) in the test on MOLT-4 leukemia.
